# Calls of active or inactive are those of the source. Calls follow the shape of the dose curve; as a rule, active = well fitted curve in the direction sought with a large enough effect; inactive = no such curve, though single readings can be large or run the other way.
# Target: Alpha-galactosidase (Coffea arabica) (UniProt Q42656)
# Experiment: Counterscreen for Glucocerebrosidase Inhibitors: qHTS Assay for Coffee Bean alpha-Galactosidase at pH 5.9 (AID 998)
# Conditions: coffee bean alpha-galactosidase enzyme assay; series mostly up to 76.9 µM
# Outline: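 Compounds were titrated from 0.7 nM to 77 uM against green coffee bean alpha-galactosidase (2 nM) using 80 uM fluorogenic 4-methylumbelliferyl substrate. After 20 min at room temperature, reactions were stopped at pH 10 and read by fluorescence.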
# Alpha-galactosidase (Coffea arabica), sequence (Q42656 whole entry, looked up): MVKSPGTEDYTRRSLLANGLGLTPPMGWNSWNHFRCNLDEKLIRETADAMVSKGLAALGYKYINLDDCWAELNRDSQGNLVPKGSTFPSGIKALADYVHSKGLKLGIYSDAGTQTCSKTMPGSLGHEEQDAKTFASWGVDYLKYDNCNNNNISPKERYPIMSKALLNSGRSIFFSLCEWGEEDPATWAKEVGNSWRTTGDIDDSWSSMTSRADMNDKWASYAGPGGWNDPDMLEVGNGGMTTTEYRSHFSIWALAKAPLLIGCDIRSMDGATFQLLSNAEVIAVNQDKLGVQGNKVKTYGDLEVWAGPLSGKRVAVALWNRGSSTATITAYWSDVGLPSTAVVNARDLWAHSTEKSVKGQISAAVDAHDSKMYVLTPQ
row,SMILES,outcome
1,COCC(=O)O[C@]1(CCN(C)CCCc2nc3ccccc3[nH]2)CCc2cc(F)ccc2[C@@H]1C(C)C,inactive
2,NS(=O)(=O)c1cc2c(cc1Cl)NCNS2(=O)=O,inactive
3,COc1cc2c(cc1OC)-c1cc(=Nc3c(C)cc(C)cc3C)n(C)c(=O)n1CC2,inactive
4,O=C(CCNNC(=O)c1ccncc1)NCc1ccccc1,inactive
5,CC(C)(C)c1ccc(C(O)CCCN2CCC(C(O)(c3ccccc3)c3ccccc3)CC2)cc1 (centres undefined),inactive
6,NCCc1ccc(O)c(O)c1,inactive
7,O=C(c1ccc(F)cc1)C1CCN(CCn2c(=O)[nH]c3ccccc3c2=O)CC1,inactive
8,C[N+](C)(C)CCCCCCCCCC[N+](C)(C)C,inactive
9,CC1=C(C)C(=O)C(CCCCC#CCCCC#CCO)=C(C)C1=O,inactive
10,CCCCC1C(=O)N(c2ccccc2)N(c2ccccc2)C1=O,inactive
11,CCCCNc1ccc(C(=O)OCCN(C)C)cc1,inactive
12,O=c1[nH]c2ccccc2n1CCCN1CCN(C(c2ccccc2)c2ccccc2)CC1,inactive
13,N[C@@H](Cc1c[nH]c2ccc(O)cc12)C(=O)O,inactive
14,COc1ccc2c(c1)c(CC(=O)O)c(C)n2C(=O)c1ccc(Cl)cc1,inactive
15,Clc1ccccc1C(c1ccccc1)(c1ccccc1)n1ccnc1,inactive
16,C[C@]12CC[C@@H]3c4ccc(O)cc4CC[C@H]3[C@@H]1CCC2=O,inactive
17,O=C(O)CP(=O)(O)O,inactive
18,CC1=C(CC(=O)O)c2cc(F)ccc2/C1=C\c1ccc(S(C)(=O)=O)cc1,inactive
19,Cc1ccc(=O)n(-c2ccccc2)c1,inactive

# From PubChem BioAssay (NCATS)
